Source: PubChem BioAssay
TDP1 block: qHTS Assay for Inhibitors of Tyrosyl-DNA Phosphodiesterase (TDP1) | 0.28% of 350,000 active | Potency, µM (doses to about 130 µM), actives largely listed as inhibitors | recombinant TDP1, AlphaScreen DNA substrate cleavage | Tyrosyl-DNA phosphodiesterase 1 (Homo sapiens), Q9NUW8 | AID 485290, 2010; further: nearly all actives have a fitted effect of over 40% in size
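Recombinant human Tdp1 (E. coli-expressed, 1 nM final) preincubated with compounds 15 min at room temperature, then 5'-biotin/3'-phosphotyrosine-FITC DNA substrate (15 nM final) added for 5 min. AlphaScreen beads (10 ug/ml final) added 10 min; cleavage lowers signal.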
RECQ1 inh-1: qHTS Assay for Inhibitors of RecQ-Like Dna Helicase 1 (RECQ1) | Potency, µM (doses to about 57.3 µM), actives largely listed as inhibitors | ATP-dependent DNA helicase Q1 (Homo sapiens), P46063 | AID 2549, 2010 | 0.54% of 240,000 active | RECQ1 DNA unwinding, red fluorescence kinetic read; further: nearly all actives have a fitted effect of over 30% in size
Target sequence (P46063 whole entry, looked up): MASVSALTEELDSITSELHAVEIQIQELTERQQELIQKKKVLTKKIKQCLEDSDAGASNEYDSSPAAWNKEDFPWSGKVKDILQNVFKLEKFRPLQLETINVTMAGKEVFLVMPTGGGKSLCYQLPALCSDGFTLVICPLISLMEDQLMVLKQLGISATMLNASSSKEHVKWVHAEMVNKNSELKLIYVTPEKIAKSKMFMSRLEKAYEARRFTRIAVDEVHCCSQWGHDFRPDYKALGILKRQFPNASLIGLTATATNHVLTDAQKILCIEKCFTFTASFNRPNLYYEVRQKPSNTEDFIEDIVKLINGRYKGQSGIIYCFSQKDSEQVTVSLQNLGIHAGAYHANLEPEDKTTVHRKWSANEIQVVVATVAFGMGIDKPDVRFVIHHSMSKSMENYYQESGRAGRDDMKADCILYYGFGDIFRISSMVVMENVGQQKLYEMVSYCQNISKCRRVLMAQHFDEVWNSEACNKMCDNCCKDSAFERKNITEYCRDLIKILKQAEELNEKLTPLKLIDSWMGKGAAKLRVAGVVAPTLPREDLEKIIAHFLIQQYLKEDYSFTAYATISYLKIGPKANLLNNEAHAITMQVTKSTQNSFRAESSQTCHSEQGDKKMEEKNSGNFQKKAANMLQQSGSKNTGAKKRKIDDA
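RECQ1T1 50 nM; forked duplex (20 bp + 30-nt ss tails) 200 nM, ATP 2 mM final; pH 8.0, 2 mM MgCl2, 2.5 ug/ml poly(dI-dC); 15 min compound preincubation; discontinuous kinetic read over 2 h at RT.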
L3MBTL1 block: qHTS Assay for the Inhibitors of L3MBTL1; Lethal(3)malignant brain tumor-like protein 1 (Homo sapiens), Q9Y468; Potency, µM (doses to about 57.1 µM), usual class: inhibitors; AID 485360, 2010; 0.66% of 230,000 active; AlphaScreen L3MBTL1–H3K9me1 peptide binding; further: nearly all actives have a fitted effect of over 60% in size
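AlphaScreen assay: L3MBTL1 (50 nM final) was preincubated 30 min at room temperature with biotinylated H3(1-15)K9me1 peptide (75 nM final), then 30 min with library compounds; streptavidin donor and nickel chelate acceptor beads (10 ug/mL final) added, 30 min dark.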
BLM helicase inh: qHTS Assay for Inhibitors of Bloom's syndrome helicase (BLM); RecQ-like DNA helicase BLM (Homo sapiens), P54132; recombinant BLM DNA unwinding, fluorescence dequenching; Potency, µM (highest dose often 56.1 µM), usual class: inhibitors; 0.2% of 350,000 active; further: nearly all actives have a fitted effect of over 35% in size
KDM4E inh: qHTS Assay for Inhibitors of Human Jumonji Domain Containing 2E (JMJD2E) | JMJD2E catalytic domain, FDH-coupled NADH fluorescence (FDH is formaldehyde dehydrogenase) | Potency, µM (titrated, usually from 57.1 µM), most hits filed as inhibitors | 1.6% of 230,000 active; active means well fitted inhibition curve with a large enough effect, not every such curve was filed as active; inconclusive means small, poorly fitted or top-dose-only effect, or another doubt; inactive means no such curve, though single readings can be large or run the other way; further: nearly all actives have a fitted effect of over 50% in size
APEX1 inh: qHTS Assay for Inhibitors of the Human Apurinic/apyrimidinic Endonuclease 1 (APE1). recombinant APE1, TAMRA/BHQ-2 abasic DNA cleavage fluorescence. Potency, µM (top dose mostly 65.8 µM), actives largely listed as inhibitors. 0.35% of 350,000 active. DNA repair nuclease/redox regulator APEX1 (Homo sapiens), P27695; further: nearly all actives have a fitted effect of over 55% in size
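Enzyme (0.75 nM final) and test compound are incubated 15 min at room temperature before adding 50 nM quenched THF abasic-site duplex. Cleavage dequenches TAMRA, followed at 525/598 nm over three reads one minute apart.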
RECQ1 inh conf: Confirmation qHTS Assay for Inhibitors of RecQ-Like Dna Helicase 1 (RECQ1); shares compounds with RECQ1 inh-1; RECQ1 helicase DNA unwinding, fluorescence; 28% of 610 active; Potency, µM (doses to about 229 µM), actives largely listed as inhibitors; further: nearly all actives have a fitted effect of over 45% in size
ADP FP counter: Counterscreen for RECQ1 Inhibitors: ADP Fluorescence Polarization Displacement Assay; Potency, µM (doses to about 228 µM), most hits filed as inhibitors; AID 2711, 2010; ADP fluorescence polarization displacement counterscreen; 27% of 530 active; shares compounds with RECQ1 inh-1; further: nearly all actives have a fitted effect of over 45% in size
RECQ1 inh-2: Confirmation qHTS Assay for Inhibitors of RecQ-Like Dna Helicase 1 (RECQ1) - Round 2 Cherry Picks; shares compounds with RECQ1 inh-1; recombinant RECQ1 DNA unwinding, red fluorescence; Potency, µM (top dose mostly 119 µM), hits mostly inhibitors; 15% of 1,100 active; further: nearly all actives have a fitted effect of over 50% in size
Hits are given with their value; – = inactive; ? = inconclusive; · = not tested or not shown; [ ] = remark or other dose. The sample as a whole holds a higher share of hits than the screen did. Unless noted, the call rests on the fitted dose curve; in most records, active means well fitted curve in the direction sought with a large enough effect; inconclusive means small, poorly fitted or top-dose-only effect, or another doubt; inactive means no such curve, though single readings can be large; an effect the other way counts as inactive or inconclusive.

SMILES	TDP1 block	RECQ1 inh-1	L3MBTL1 block	BLM helicase inh	KDM4E inh	APEX1 inh	RECQ1 inh-2	others
O=C1c2cccnc2C(=O)N1CO	–	–	–	–	–	–	·
Cc1nc(C(=O)Nc2cccc(Cl)c2)nn1-c1cc(OC(C)C)c(Cl)cc1Cl	–	35µM	–	–	–	–	–
COc1cccc2c1CCCC2CCCN1CCN(C2CCCCC2)CC1 (centres undefined)	–	–	·	–	·	–	·
COc1ccc(/C=N/NC(=O)c2nn(-c3ccccc3)c(=O)c3c(N)scc23)cc1	·	25µM	?	–	?	?	·	RECQ1 inh conf=–;ADP FP counter=?
CC(=O)Nc1ccc2nc(NC(=O)COc3ccc([N+](=O)[O-])cc3)sc2c1	–	–	–	–	–	–	·
CO/N=C(\C(=O)N[C@@H]1C(=O)N2C(C(=O)O)=C(COC(N)=O)CS[C@H]12)c1ccco1	?	–	?	–	–	–	·
COc1ccc(-n2c(SCC(=O)Nc3nc(C)cs3)nnc2-c2ccoc2C)cc1	–	–	–	–	–	–	·	RECQ1 inh conf=–;ADP FP counter=–
COc1ccc(NS(=O)(=O)c2ccc(O)c(NC(=O)c3cc4c(C)nn(-c5ccc(F)cc5)c4s3)c2)cc1	–	?	–	28µM	?	?	?
O=C(/C=C/c1ccc2c(c1)OCO2)Nc1nc(-c2ccccc2)cs1	–	1.4µM	–	–	?	–	?	RECQ1 inh conf=–;ADP FP counter=–
Brc1ccc(/C=N/Nc2nc3ccccc3o2)cc1	·	·	·	–	·	–	·
O=C(Cc1nnc(CNC(=O)c2ccccc2)s1)Nc1ccc(C(F)(F)F)cc1Cl	–	·	·	·	·	·	·
O=C1c2ccccc2C(=O)N1Cc1ccncc1	–	·	·	·	·	·	·
COc1cccc(F)c1C(=O)NC(=O)Nc1ccc2nc(C)oc2c1	?	35µM	·	–	?	?	–
O=C(O)CCc1cc(F)c(S(=O)(=O)N2CCN(S(=O)(=O)c3ccc4c(c3)OCCO4)CC2)cc1F	–	·	·	·	·	·	·
COc1ccc(Cl)cc1NC(=O)CSc1nc(-c2ccccc2)c2ccccc2n1	–	·	·	–	·	·	·
O=C(O)c1cccc(N/N=C/c2ccc(OC(F)(F)F)cc2)c1	·	·	·	–	·	–	·
CCOC(=O)C1(CC2CC2)CCN(S(=O)(=O)/C=C/c2ccccc2)CC1	–	?	–	–	–	–	–
CCn1c(CCCOc2ccc(Cl)cc2Cl)nnc1SCC(=O)Nc1cccc(F)c1	–	13µM	–	–	–	–	–	RECQ1 inh conf=–;ADP FP counter=–
Cc1nc(NC2CCCCC2)c2nc(-c3ccccc3)n(C(C)CN(C)C)c2n1 (centres undefined)	–	–	·	–	?	–	·
COc1ccc(-n2c(SCC(=O)Nc3nccs3)nnc2-c2ccoc2C)cc1	–	–	·	–	–	–	·	RECQ1 inh conf=–;ADP FP counter=–
CCOc1ccc(C2Nc3ccc4ccccc4c3-c3c2c(=O)oc2ccccc32)cc1 (centres undefined)	–	–	·	–	?	–	·
Cc1c(P(=S)(c2ccccc2)c2ccccc2)[n+]2ccccc2n1CC(=O)c1ccccc1	–	·	·	·	·	·	·
COc1ccc(-n2c(=O)c(-c3cccc(Cl)c3)nc3cncnc32)cc1	·	?	·	–	·	–	–
COc1cc(-c2noc(-c3ccc(NCc4cccnc4)c([N+](=O)[O-])c3)n2)cc(OC)c1OC	–	·	·	–	·	·	·
Cc1cccc(NC2=Nc3ccccc3N3C2=Nc2c(c(C)nn2-c2ccccc2)C3c2ccc(O)c(O)c2)c1 (centres undefined)	–	–	–	–	?	–	·
SMILES	TDP1 block	RECQ1 inh-1	L3MBTL1 block	BLM helicase inh	KDM4E inh	APEX1 inh	RECQ1 inh-2	others
CN1/C(=C\C(=S)NC(=O)c2ccccc2Cl)C(C)(C)c2ccccc21	–	25µM	?	–	–	–	?
Cc1ccc(NC(=O)Cn2cc(S(=O)(=O)Cc3ccc(F)cc3)c3ccccc32)cc1Cl	–	·	·	?	·	·	·
CCc1ccc(NC(=O)COC(=O)c2ccc(Cl)c(S(=O)(=O)N3CCCCCC3)c2)cc1	–	?	–	–	–	–	?
COc1ccc2nc(C)cc(SCC(=O)N/N=C/c3ccc(O)cc3O)c2c1	–	–	–	–	–	–	·
CCOC(=O)c1sc2ccc(S(=O)(=O)N3CC(C)CC(C)C3)cc2c1N (centres undefined)	–	–	–	–	–	–	·
CC(/C=N/n1c(-c2cccnc2)n[nH]c1=S)=C\c1ccco1	·	?	?	–	–	–	·
O=C(NC1=NCCS1)C1CCN(S(=O)(=O)c2cc([N+](=O)[O-])ccc2Cl)CC1	·	·	–	·	·	?	·
COc1ccc(CCn2c(N)c(C(=O)NCc3ccco3)c3nc4ccccc4nc32)cc1OC	–	?	–	–	?	?	–
Cc1ccc(NS(=O)(=O)c2ccc3c(c2)CC(=O)N3C)cc1C	–	·	·	·	·	·	·
O=C1CCCC2=C1C1(CCSCC1)N=C(Nc1nc3ccccc3o1)N2	–	·	·	·	·	·	·
CC[C@H](CC[C@@H](C)[C@H]1CC[C@H]2[C@@H]3CC=C4C[C@@H](O)CC[C@]4(C)[C@H]3CC[C@]12C)C(C)C	·	·	·	·	·	–	·
O=C(O)c1ccc(Cl)c(NC(=O)C2CCCN2S(=O)(=O)c2cccc3nsnc23)c1 (centres undefined)	–	–	–	–	–	–	·	RECQ1 inh conf=–;ADP FP counter=–
COc1cccc(C(=O)Nc2cccc(C(=O)NC3=NN(c4c(Cl)cc(Cl)cc4Cl)C(=O)C3)c2)c1	–	32µM	?	–	–	–	?
